According to PubChem BioAssay (Tox21):
Results filed as inconclusive are left out. The source made the active and inactive calls. The call rests on the fitted dose curve; in most records, active means well fitted curve in the direction sought with a large enough effect in the repeat runs; inconclusive means weak or mixed curves; inactive means no such curve, though single readings can be large; an effect the other way counts as inactive or inconclusive.

Key:
[1] = A CellTox Green Cytotoxicity Assay to monitor cytotoxicity in HEK293 cells - 40 hour (AID 1224871); further: nearly all actives have a fitted effect of over 45% in size
How it was run: (§1)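 Fluorescence intensity, read at 0, 8, 16, 24, 32 and 40 h of compound treatment, reflected dye binding to DNA of dead HEK293 cells; compounds (23 nL, DMSO) were added 5 h after plating cells with reagent.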

[2] = qHTS RealTime-Glo MT Cell Viability Assay in HEK293 cells - 16 hour (AID 1224872); further: top concentration of the series differs between compounds; nearly all actives have a fitted effect of over 50% in size
How it was run: (§2)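 HEK293 cells were seeded at 600 cells/well together with NanoLuc luciferase and cell-permeant prosubstrate, preincubated 5 h at 37 C/5% CO2, then given compound in DMSO by pintool. Luminescence from viable-cell prosubstrate reduction was read repeatedly over 40 h.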

[3] = qHTS RealTime-Glo MT Cell Viability Assay in HepG2 cells - 8 hour (AID 1224873); further: nearly all actives have a fitted effect of over 55% in size
How it was run: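 Real-time viability: cells seeded at 600 per well together with NanoLuc and cell-permeant prosubstrate, compounds added after 5 h incubation. Luminescence tracked at 0, 8, 16, 24, 32 and 40 h of exposure.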

[4] = qHTS RealTime-Glo MT Cell Viability Assay in HEK293 cells - 40 hour (AID 1224874); details: RealTime-Glo luminescence; max response: stronger effect = lower value; further: nearly all actives have a fitted effect of over 50% in size
How it was run: (§3)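 Viable HEK293 cells reduce a cell-permeant prosubstrate; the product diffuses out and is consumed by NanoLuc in the medium to give light. Compounds went in after a 5 h incubation and plates were read over the treatment course.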

[5] = A CellTox Green Cytotoxicity Assay to monitor cytotoxicity in HEK293 cells - 24 hour (AID 1224875); further: series mostly up to about 77 µM; nearly all actives have a fitted effect of over 45% in size
How it was run: as §1

[6] = A CellTox Green Cytotoxicity Assay to monitor cytotoxicity in HepG2 cells - 16 hour (AID 1224876); further: nearly all actives have a fitted effect of over 45% in size
How it was run: (§4)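 Using 1536-well format, dye-containing HepG2 suspension was seeded, allowed 5 h at 37 C/5% CO2, dosed by pintool with compounds, positive and negative controls, and imaged for fluorescence across 40 h.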

[7] = qHTS RealTime-Glo MT Cell Viability Assay in HepG2 cells - 32 hour (AID 1224877); further: nearly all actives have a fitted effect of over 55% in size
How it was run: (§5)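 HepG2 cells were seeded at 600 cells/well together with NanoLuc luciferase and a cell-permeant prosubstrate, preincubated 5 h at 37 C/5% CO2, then pin-dosed with compounds in DMSO. Nonlytic luminescence from viable cells was read at each time point.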

[8] = A CellTox Green Cytotoxicity Assay to monitor cytotoxicity in HepG2 cells - 24 hour (AID 1224878); further: nearly all actives have a fitted effect of over 45% in size
How it was run: as §4

[9] = A CellTox Green Cytotoxicity Assay to monitor cytotoxicity in HepG2 cells - 40 hour (AID 1224879); further: nearly all actives have a fitted effect of over 40% in size
How it was run: as §4

[10] = qHTS RealTime-Glo MT Cell Viability Assay in HEK293 cells - 0 hour (AID 1224880)
How it was run: as §3

[11] = A CellTox Green Cytotoxicity Assay to monitor cytotoxicity in HEK293 cells - 32 hour (AID 1224881); further: nearly all actives have a fitted effect of over 40% in size
How it was run: as §1

[12] = A CellTox Green Cytotoxicity Assay to monitor cytotoxicity in HepG2 cells - 0 hour (AID 1224882); further: nearly all actives have a fitted effect of over 35% in size
How it was run: as §4

[13] = A CellTox Green Cytotoxicity Assay to monitor cytotoxicity in HepG2 cells - 32 hour (AID 1224883); further: nearly all actives have a fitted effect of over 50% in size
How it was run: as §4

[14] = A CellTox Green Cytotoxicity Assay to monitor cytotoxicity in HEK293 cells - 8 hour (AID 1224884); further: nearly all actives have a fitted effect of over 35% in size
How it was run: as §1

[15] = qHTS RealTime-Glo MT Cell Viability Assay in HepG2 cells - 16 hour (AID 1224885); further: nearly all actives have a fitted effect of over 50% in size
How it was run: as §5

[16] = qHTS RealTime-Glo MT Cell Viability Assay in HEK293 cells - 24 hour (AID 1224886)
How it was run: as §2

[17] = qHTS RealTime-Glo MT Cell Viability Assay in HEK293 cells - 8 hour (AID 1224887)
How it was run: as §3

[18] = A CellTox Green Cytotoxicity Assay to monitor cytotoxicity in HEK293 cells - 16 hour (AID 1224888); further: nearly all actives have a fitted effect of over 35% in size
How it was run: as §1

[19] = qHTS RealTime-Glo MT Cell Viability Assay in HepG2 cells - 0 hour (AID 1224889); further: nearly all actives have a fitted effect of over 50% in size
How it was run: as §5

[20] = A CellTox Green Cytotoxicity Assay to monitor cytotoxicity in HepG2 cells - 8 hour (AID 1224890); further: nearly all actives have a fitted effect of over 45% in size
How it was run: as §4
On the % scale 0 is the no-effect control and ±100 the full control effect.

Cc1ccc(NC(=O)N(C)C)cc1NC(=O)N(C)C
inactive: Potency [1] | Potency [2] | Potency [3] | max response [4] -1.73% | Potency [5] | Potency [6] | Potency [7] | Potency [8] | Potency [9] | Potency [10] | Potency [11] | Potency [12] | Potency [13] | Potency [14] | Potency [15] | Potency [16] | Potency [17] | Potency [18] | Potency [19]

CC(C)CC(O)CC(C)C
inactive: Potency [1] | Potency [2] | Potency [3] | max response [4] 2.3% | Potency [5] | Potency [6] | Potency [7] | Potency [8] | Potency [9] | Potency [10] | Potency [11] | Potency [12] | Potency [13] | Potency [14] | Potency [15] | Potency [16] | Potency [17] | Potency [18] | Potency [20]

O=C(O)CCC(=O)c1ccc(-c2ccccc2)cc1
inactive: Potency [1] | Potency [2] | Potency [3] | max response [4] 0.573% | Potency [5] | Potency [6] | Potency [7] | Potency [8] | Potency [9] | Potency [10] | Potency [11] | Potency [12] | Potency [13] | Potency [14] | Potency [15] | Potency [16] | Potency [17] | Potency [18] | Potency [20]

CC(O)Cn1cnc2c1c(=O)n(C)c(=O)n2C (configuration not stated)
inactive: Potency [1] | Potency [2] | Potency [3] | max response [4] 5.1% | Potency [5] | Potency [6] | Potency [7] | Potency [8] | Potency [9] | Potency [10] | Potency [11] | Potency [12] | Potency [13] | Potency [14] | Potency [15] | Potency [16] | Potency [17] | Potency [18] | Potency [19] | Potency [20]

O=C1OC(=O)c2c(Br)c(Br)c(Br)c(Br)c21
inactive: Potency [1] | Potency [2] | Potency [3] | max response [4] -18% | Potency [5] | Potency [6] | Potency [7] | Potency [8] | Potency [9] | Potency [10] | Potency [11] | Potency [12] | Potency [13] | Potency [14] | Potency [15] | Potency [16] | Potency [17] | Potency [18] | Potency [19] | Potency [20]

CC(C)(C)S
inactive: Potency [1] | Potency [2] | Potency [3] | max response [4] -0.0448% | Potency [5] | Potency [6] | Potency [7] | Potency [8] | Potency [9] | Potency [10] | Potency [11] | Potency [12] | Potency [13] | Potency [14] | Potency [15] | Potency [16] | Potency [17] | Potency [18] | Potency [19] | Potency [20]

Oc1cccc2[nH]ccc12
inactive: Potency [1] | Potency [2] | Potency [3] | max response [4] 12.2% | Potency [5] | Potency [6] | Potency [7] | Potency [8] | Potency [9] | Potency [10] | Potency [11] | Potency [12] | Potency [13] | Potency [14] | Potency [15] | Potency [16] | Potency [17] | Potency [18] | Potency [19] | Potency [20]

C=C(C)C(=O)OCCC(F)(F)C(F)(F)C(F)(F)C(F)(F)C(F)(F)C(F)(F)F
inactive: Potency [1] | Potency [2] | Potency [3] | max response [4] 0.419% | Potency [5] | Potency [6] | Potency [7] | Potency [8] | Potency [9] | Potency [10] | Potency [11] | Potency [12] | Potency [13] | Potency [14] | Potency [15] | Potency [16] | Potency [17] | Potency [18] | Potency [19] | Potency [20]

CC(C)c1ccc(C(=O)N=C(N)N)cc1S(C)(=O)=O
inactive: Potency [1] | Potency [2] | Potency [3] | max response [4] 18.4% | Potency [5] | Potency [6] | Potency [7] | Potency [8] | Potency [9] | Potency [10] | Potency [11] | Potency [12] | Potency [13] | Potency [14] | Potency [15] | Potency [16] | Potency [17] | Potency [18] | Potency [19] | Potency [20]

O=c1[nH]c2cc(C(F)(F)F)c(N3CCOCC3)cc2n(CP(=O)(O)O)c1=O
inactive: Potency [1] | Potency [2] | Potency [3] | max response [4] 8.28% | Potency [5] | Potency [6] | Potency [7] | Potency [8] | Potency [9] | Potency [10] | Potency [11] | Potency [12] | Potency [13] | Potency [14] | Potency [15] | Potency [16] | Potency [17] | Potency [18] | Potency [19] | Potency [20]

O=C(O)CCS
inactive: Potency [1] | Potency [2] | Potency [3] | max response [4] 7.66% | Potency [5] | Potency [6] | Potency [7] | Potency [8] | Potency [9] | Potency [10] | Potency [11] | Potency [12] | Potency [13] | Potency [14] | Potency [15] | Potency [16] | Potency [17] | Potency [18] | Potency [19] | Potency [20]

O=C1NC(=O)c2cccc3cccc1c23
inactive: Potency [1] | Potency [2] | Potency [3] | max response [4] -4.43% | Potency [5] | Potency [6] | Potency [7] | Potency [8] | Potency [9] | Potency [10] | Potency [11] | Potency [12] | Potency [13] | Potency [14] | Potency [15] | Potency [16] | Potency [17] | Potency [18] | Potency [19] | Potency [20]

CSSc1ccoc1C
inactive: Potency [1] | Potency [2] | Potency [3] | max response [4] 0.757% | Potency [5] | Potency [6] | Potency [7] | Potency [8] | Potency [9] | Potency [10] | Potency [11] | Potency [12] | Potency [13] | Potency [14] | Potency [15] | Potency [16] | Potency [17] | Potency [18] | Potency [19] | Potency [20]
